# Compound activity: PubChem, several laboratories
# In the library only some 3.8% were active in any assay of this set; here they are far more common.
# Jurkat NFkB inh: inhibitors of the PMA/ionomycin-induced NF-kB reporter in Jurkat cells | 330,000 compounds, 0.53% hits | PMA/ionomycin-induced NF-kB luciferase reporter, luminescence | inhibition, % at 4 µM | AID 435003; in the data active means inhibition above about 50%
# Gli-Sufu block: antagonists of Gli-Sufu signaling; 340,000 compounds, 0.74% hits; inhibition, % at 5 µM; Sufu-KO-LIGHT fibroblasts, Gli luciferase reporter luminescence;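 active means inhibition above about 55%, limit read from the data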;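 further: 0% = DMSO-treated cells and 100% = wells with medium but no cells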
# 697 NFkB inh: inhibitors of the PMA/ionomycin-induced NF-kB reporter in 697 B cells; 697 B-cell NF-kB luciferase reporter, 16 h; inhibition, % at 4 µM; 330,000 compounds, 0.33% hits; AID 435022; in the data active means inhibition above about 35%
# Mdm2 MdmX PPI: inhibitors of human Mdm2/MdmX interaction; inhibition, % at 8 µM; AID 485346; SaOS-2 split-luciferase Mdm2/MdmX complementation, luminescence; 330,000 compounds, 3% hits; O15151+Q00987;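 active means inhibition of at least 50% at 8 µM in the primary screen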
# Shn3 inh set2: reduces Shn3 3'UTR luciferase signal in osteoblasts. inhibition, % at 12.5 µM. Clone20 osteoblast Shn3 3'UTR firefly luciferase, 24 h. 360,000 compounds, 0.52% hits;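 active means mean inhibition of at least 75% with every replicate also reaching 75%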;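 further: 0% = median of neutral control wells and 100% = pilot-screen positive control compound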
# Jurkat NFkB conf: inhibitors of the PMA/ionomycin-induced NF-kB reporter in Jurkat cells, retest; 2,700 compounds, 27% hits; shares compounds with Jurkat NFkB inh; inhibition, % at 4 µM; Jurkat NF-kB luciferase, 16 h;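 active means inhibition reaching about 45% at 4 µM in either replicate, limit read from the data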;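 further: plate controls were PMA/ionomycin stimulated DMSO wells for no effect and unstimulated DMSO wells for full effect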
# 697 NFkB conf: inhibitors of the PMA/ionomycin-induced NF-kB reporter in 697 B cells, retest | 2,000 compounds, 35% hits | AID 449746 | inhibition, % at 4 µM | shares compounds with 697 NFkB inh | 697 B-cell NF-kB luciferase, 16 h; in the data active means inhibition mostly above about 28%, no sharp cut-off; inactive means mostly below about 22%
# Mdm2-MdmX conf: human Mdm2/MdmX binding inhibition, confirmed. luminescent assay. AID 489028. inhibition, % at 8 µM. shares compounds with Mdm2 MdmX PPI. 10,000 compounds, 55% hits; in the data active means inhibition above about 40%
# Full FLuc ctr: inhibits full-length luciferase, flagging false Mdm2/MdmX hits; shares compounds with Mdm2 MdmX PPI; SaOS-2 full-length luciferase counterscreen, luminescence; inhibition, % at 8 µM; 6,200 compounds, 77% hits;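 active means mean inhibition at 8 µM reaching about 37%, which flags the compound as non-specific, limit read from the data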;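 further: p53-null SaOS-2 cells with luciferase driven by a doxycycline-inducible promoter; compound on cells about two nights before reading with doxycycline added after day one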
# Gli antag conf: confirmation of Gli-SUFU pathway antagonists; Sufu-KO-LIGHT cells, Gli luciferase reporter, luminescence; shares compounds with Gli-Sufu block; AID 602428; 2,500 compounds, 40% hits; inhibition, % at 5 µM;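 active means mean inhibition at 5 µM reaching about 45%, limit read from the data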;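 further: plate controls were DMSO-treated cells for no effect and wells lacking cells for full effect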
# SufuKO cytotox: cytotoxicity counter-screen for Gli-SUFU antagonists; shares compounds with Gli-Sufu block; Sufu-KO-LIGHT cells cytotoxicity, ATP luminescence; cytotoxicity, % at 5 µM; 2,500 compounds, 32% hits;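 active means mean cytotoxicity at 5 µM above about 25%, limit read from the data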;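 further: cells exposed to compound overnight for roughly 16 to 18 hours; plate controls were DMSO wells with cells for no effect and medium without cells for full effect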
# Wnt3a cs: inhibits Wnt3a reporter, counter-screen for Gli-SUFU antagonists. shares compounds with Gli-Sufu block. Wnt-LIGHT cells, Wnt3a-driven luciferase reporter, luminescence. inhibition, % at 6.25 µM. 2,500 compounds, 20% hits. AID 651995;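 active means mean inhibition above about 25%, limit read from the data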
# * hit, by the source's call; i = inactive; . = not tested or not shown.
SMILES,Jurkat NFkB inh,Gli-Sufu block,697 NFkB inh,Mdm2 MdmX PPI,Shn3 inh set2,697 NFkB conf,others
COC(=O)C1=C(c2ccc(C(C)=O)cc2)C[C@@H]2CC[C@H]1N2C(=O)NCc1ccc(F)cc1,-3,-1,24,15,20,.,
CN(C)c1cccc2c(C#N)ccc(N(C)C)c12,16,-6,39*,3,5,-13,
CCN(CC)P(=O)(c1nccn1C)N(CC)CC,5,0,-3,-18,-8,.,
CN1/C(=C\C=C\C2=[N+](C)c3ccc4ccccc4c3C2(C)C)C(C)(C)c2ccccc21,99*,.,24,100*,.,.,Jurkat NFkB conf=84*;Mdm2-MdmX conf=100*;Full FLuc ctr=0
COC(=O)C1=C(c2ccc(-c3ccccc3)c(F)c2)C[C@@H]2CC[C@H]1N2C(=O)N1CCCC1,22,26,46*,-5,83,62*,
Cc1ccc(-c2cc(-c3ccccc3)cc(-c3ccccc3)[n+]2-c2ccc(C(=O)O)cc2)cc1,4,-4,12,1,-5,.,
Cc1nc2ncnn2c(C)c1CCC(=O)N1CCC2(CC1)OCCO2,7,4,20,5,2,.,
Cc1ccc(C2(O)CN3CCC2CC3)cc1 (stereo not given),-9,-5,-3,6,0,.,
CCOC(=O)C1(CCc2ccccc2)CCN(Cc2csc(C(C)=O)c2)CC1,27,53,-45,23,21,.,Gli antag conf=22;SufuKO cytotox=2;Wnt3a cs=-46
Nc1ccccc1-[n+]1c(-c2ccccc2)cc(-c2ccccc2)cc1-c1ccccc1,-5,15,12,42,0,.,
Clc1cc(Cl)cc(NC2=NCCS2)c1,8,11,14,-19,0,.,
CC1CN(c2ccc([N+](=O)[O-])c3cccnc23)CC(C)N1 (stereo not given),-16,-10,-275,20,-24,-62,
CNC(=O)Oc1cccc(-c2cn3cc(Cl)ccc3n2)c1,-87,-101,-293,-222,13,-222,
C[C@H]1CCC[C@@H](O)CCC/C=C/c2cc(O)cc(O)c2C(=O)O1,10,2,43*,40,-15,13,
C=C1C(=O)[C@@]23C[C@H]4[C@@H]5[C@@]6(C)CCC[C@@]57[C@@H]2[C@@H](O)[C@@H]1C[C@H]3[C@H]7N4C6,47,-12,44*,100*,-53,37*,Mdm2-MdmX conf=90*;Full FLuc ctr=52*
CCN1CCN(S(=O)(=O)c2ccc(Cl)c(C(=O)Nc3ccc(C(=O)N(CC)CC)cc3)c2)CC1,21,41,-31,14,58,.,
O=c1[nH]c(O)c(/C=C2/C=CC(c3cc(Cl)ccc3Cl)=N2)c(=O)[nH]1,17,4,36*,46,15,7,
Nc1ccc(C2(c3ccc(N)cc3)CN3CCC2CC3)cc1,12,71*,4,10,10,.,Gli antag conf=17;SufuKO cytotox=-2;Wnt3a cs=0
COc1cc2c(c(OC)c1OC)-c1ccc(O)c(=O)cc1C(NC(C)=O)CC2 (stereo not given),55*,61*,-212,69*,-8,.,Jurkat NFkB conf=1;Mdm2-MdmX conf=66*;Full FLuc ctr=110*;Gli antag conf=66*;SufuKO cytotox=61*;Wnt3a cs=29*
O=C(/C=C/c1ccc(Cl)cc1)NC(=S)N1C[C@H]2C[C@H](C1)c1cccc(=O)n1C2,10,0,13,-19,-8,.,
C/C(=C\c1ccc(N(C)C)cc1)[N+](=O)[O-],19,0,38*,100*,29,12,Mdm2-MdmX conf=31
CN(C)CCN(CC1CCCN(Cc2ccccc2F)C1)C(=O)Cc1ccccc1F (stereo not given),.,.,.,.,-3,.,
COc1ccc(CC(=O)N(CCN(C)C)CC2CCCN(Cc3ccccc3F)C2)cc1 (stereo not given),-10,50,2,21,-8,.,Gli antag conf=29;SufuKO cytotox=11;Wnt3a cs=-2
O=[N+]([O-])CCO,-14,20,1,13,-4,.,
N#Cc1cn(C2OC(CO)C(O)C2O)c2ncnc(N)c12 (stereo not given),.,81*,.,.,82,.,Gli antag conf=98*;SufuKO cytotox=97*;Wnt3a cs=-53
SMILES,Jurkat NFkB inh,Gli-Sufu block,697 NFkB inh,Mdm2 MdmX PPI,Shn3 inh set2,697 NFkB conf,others
Cc1cccc(NC2=NCCCS2)c1,-10,8,0,15,-85,.,
C=CCn1c(O)c(C(CC)=NCC2CCCO2)c(=O)[nH]c1=O (stereo not given),-6,9,6,-23,4,.,
C[C@]12CC[C@H]3C(CCC4(O)CC(O)CC[C@]34C=O)C1=CC[C@H]2c1ccc(=O)oc1 (stereo not given in full),26,-4,i,33,7,i,
O=C1NCN(c2ccccc2)C12CCN(C(c1ccccc1)c1nnnn1Cc1ccccc1)CC2 (stereo not given),.,.,.,.,-10,.,
O=C(Nc1ccc(OC(=O)N2CCCCC2)cc1)N1CCOCC1,3,16,58*,2,60,0,
Cc1nc2cc(-c3ccccc3)nn2c(C)c1CCC(=O)N1CCC2(CC1)OCCO2,14,11,43*,22,40,46*,
COc1ccc(Cl)cc1C(=O)C1CCCN(Cc2cnc(C)s2)C1 (stereo not given),1,18,-4,19,41,.,
C=CCn1c(O)c(C(C)=NC(C)c2ccccc2)c(=O)[nH]c1=O (stereo not given),-2,10,41*,49,-13,30*,
CN1C(=O)C(=Cc2ccccc2OCc2ccc(Cl)cc2)C(=O)N(C)C1=O,-21,-13,-31,-16,-9,.,
CCn1c(=O)cc(SCC(=O)N2CCC3(CC2)OCCO3)c2ccccc21,13,34,62*,53*,-3,40*,Mdm2-MdmX conf=39
Cc1cc(OCC(=O)N2CCC(C(N)=O)CC2)c2c3c(c(=O)oc2c1)CCCC3,-8,5,42*,6,-27,30*,
